In PubChem BioAssay (NCI):
About 79,000 compounds went through this panel and 15% of them were active in at least one assay; those are over-represented in the sample as a whole. Calls of active or inactive are those of the source. Cut-off read from the data, not from the text of the source: active = growth inhibition above about 70%; inactive = the rest.

Assay: NCI Yeast Anticancer Drug Screen. Data for the rad50 strain (AID 155);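 note: 0% = growth of vehicle-only cultures of the same strain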
Settings: S. cerevisiae rad50 strain growth inhibition; at 50.0 µM; active compounds read high
Description: Growth inhibition of yeast strains with defined genetic alterations is measured as a screen for potential anti-cancer activity. Selected strains with alterations in DNA damage repair or cell cycle control were exposed to compounds and growth inhibition was measured relative to vehicle treated controls. The strain used in this assay is rad50

SMILES	growth inhibition
Cc1cc(O)c([N+](=O)[O-])c(C)c1[N+](=O)[O-]	2.2% (inactive)
C/C(=C\C(=N\Nc1nc(C)cc(=O)[nH]1)c1ccccc1)c1ccccc1	12.4% (inactive)
COC(=O)c1cc(-c2ccc(F)cc2)[nH]c(=O)c1C#N	6.3% (inactive)
COc1cc2c[n+](C)c(-c3ccc(Cl)c(Cl)c3)c(OC)c2cc1OC	56.1% (inactive)
C(=N/n1nnc(-c2ccccc2)n1)/c1ccccc1	-2.4% (inactive)
O=c1nc(-c2ccco2)sc(=O)[nH]1	-0.05% (inactive)
CC(=O)N/N=C1/NN(C(C)=O)C2(S1)C(=O)Nc1ccc(C)cc12 (stereo not given)	-4.15% (inactive)
CCN(CC)C(=O)C1CCNCC1	-12.3% (inactive)
O=C(O)C(Cc1ccccc1)c1ccc(Cl)cc1 (stereo not given)	38.1% (inactive)
O=[N+]([O-])c1ccc2c(Cl)c3ccccc3nc2c1	20.1% (inactive)
OCC(O)C(O)C(O)C(O)/C=N\Nc1ccccc1 (stereo not given)	43.3% (inactive)
C[C@@H]1CC[C@]2(C)C3(C)CC[C@]2(OC3=O)[C@@]12CC(c1ccoc1)OC2=O (stereo not given in full)	-5.9% (inactive)
CCCC(=O)C(CC)C(=O)OCC (stereo not given)	-8.7% (inactive)
CC1(C)N=C(N)N=C(N)N1c1cccc(CO)c1	0.5% (inactive)
COc1ccc(C2CC(c3ccccc3)=Nc3ccccc3S2)cc1OC (stereo not given)	0.25% (inactive)
O=C(C[N+](=O)[O-])OCc1ccccc1	14.8% (inactive)
CCCC1CCCC1C (stereo not given)	4.3% (inactive)
CC(=O)OCCS(=O)(=O)c1c(Cl)c(Cl)c(Cl)c(Cl)c1Cl	95.7% (active)
O.[Cl][Pt].[NH-]CC[S-]	-9.5% (inactive)
CC(=O)NC1C(OC2C(CO)OC(OCC3OC(n4ccc(N)nc4=O)C(O)C3O)C(NC(C)=O)C2O)OC(CO)C(O)C1O (stereo not given)	31.9% (inactive)

SMILES	growth inhibition
O=[N+]([O-])c1ccc(N=Cc2ccccc2)cc1	1.95% (inactive)
c1ccc(-c2n[nH]c(-c3[nH]nc(-c4ccccc4)c3-c3ccccc3)c2-c2ccccc2)cc1	-12.2% (inactive)
CSc1nc(NCc2ccc(Cl)cc2)c2[nH]c(C)nc2n1	7.7% (inactive)
CC(=O)Nc1ccc(/C=C2\CCOC2=O)cc1[N+](=O)[O-]	6.8% (inactive)
Fc1ccccc1C(Nc1nc2ccccc2s1)Nc1nc2ccccc2s1	13.4% (inactive)
CN(C)CC1(Cc2ccccc2)CCC(Cc2ccccc2)C1=O (stereo not given)	85.5% (active)
O=C(Nc1ccc(S(=O)(=O)NC2CCCCC2)cc1)OC1CCCCCC1	2.6% (inactive)
c1ccc2cc3c(cc2c1)OP1(=NP2(=NP4(=N1)Oc1cc5ccccc5cc1O4)Oc1cc4ccccc4cc1O2)O3	67.7% (inactive)
CC(=O)OC/C(=C/C#N)C1CCC2C3CCC4CC(OC(C)=O)CCC4(C)C3CCC12C (stereo not given)	47% (inactive)
COc1ccc(C2=Nn3c(nc4sc(-c5ccccc5)cc4c3=O)SC2)cc1	-16.9% (inactive)
O=C(NC(=S)Nc1cccc(Cl)c1)c1ccccc1	15.9% (inactive)
C#CC(C)(C)OC(=O)Nc1cccc(Cl)c1	12.8% (inactive)
NC(=O)c1c[n+]([O-])ccc1[N+](=O)[O-]	40.1% (inactive)
COc1ccc(OC)c(NC(=O)C2=C(C)NC(C)=C(C(=O)Nc3cc(OC)ccc3OC)C2c2cccc([N+](=O)[O-])c2)c1	1.05% (inactive)
CCOC(=O)CC[C@H](NC(=O)c1[nH]cnc1/N=N/N(C)C)C(=O)OCC	-24.5% (inactive)
Cc1nc2ccccc2nc1CC(O)(c1ccccc1)c1cccc2ccccc12 (stereo not given)	55.8% (inactive)
O=C(Nc1nncs1)c1cccs1	-13.8% (inactive)
CN(CCC[N+](C)(C)C)C(=O)C(c1ccccc1)c1ccccc1	45% (inactive)
CCC(=O)OCC[N+](C)(C)C	-29.2% (inactive)
O=S1(=O)OCCOS(=O)(=O)C1S(=O)(=O)c1ccc2ccccc2c1	50.5% (inactive)
